The values that follow come from the supplement of paper PMC8975748.

Where a name gives a salt, the structure may show the parent alone. ± gives the standard deviation of the averaged measurements.

Test [1] concerns Saccharomyces cerevisiae BY4741 SeMeCo community. Briefly: mean cell size (pixel area) (pixels); higher = larger cells. The settings on record: 10 µM; 24 h; SM minimal medium. Put shortly: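 A four-plasmid fluorescent Saccharomyces cerevisiae BY4741 community was tested; each plasmid complements one auxotrophy and carries a fluorescent marker. An overnight preculture at OD600 = 1.0 was diluted to OD600 = 0.3, and 70 µl was added to 384-well plates acoustically predosed with drug (final 10 µM) in SM medium for 24 h. Cells were fixed with paraformaldehyde and imaged by automated confocal microscopy, with analysis in Harmony. Mean cell pixel area per well is averaged over 3 replicates. Same SeMeCo high-content imaging drug screen: Selleck FDA-approved drugs at 10 µM, 24 h in SM medium, 384-well plates, 3 replicates.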

The test system is the same in test [2]. Briefly: z-score of prototroph abundance vs DMSO median; higher = larger share of this subpopulation than in DMSO controls. The settings on record: 10 µM; 24 h; SM minimal medium; subpopulation (auxotrophy): Prototroph. The method in brief:
(§1)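 A community of Saccharomyces cerevisiae BY4741 was built from four plasmids that each restored one auxotrophy and encoded a distinct fluorescent protein. Pre-grown overnight to OD600 1.0 and diluted to 0.3, it was dispensed at 70 µl into 384-well plates acoustically predosed with library drugs for a final 10 µM, and grown 24 h in minimal SM medium. Cells were then paraformaldehyde-fixed and imaged by automated confocal microscopy. Thresholds and autofluorescence correction came from single-auxotroph fluorescent strains, and each subpopulation's abundance was scored as a z-score relative to the vehicle-well median.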

Test [3] has the same test system. Kind of test: z-score of subpopulation abundance vs DMSO median, subpopulation auxotrophic for M; higher = larger share of this subpopulation than in DMSO controls. The settings on record: 10 µM; 24 h; SM minimal medium; subpopulation (auxotrophy): M. The method in brief: as §1
Test [4] has the same test system. Kind of test: z-score of subpopulation abundance vs DMSO median, subpopulation auxotrophic for L; higher = larger share of this subpopulation than in DMSO controls. As to conditions: 10 µM; 24 h; SM minimal medium; subpopulation (auxotrophy): L. The method in brief: as §1
Test [5] has the same test system. Kind of test: z-score of subpopulation abundance vs DMSO median, subpopulation auxotrophic for H; higher = larger share of this subpopulation than in DMSO controls. As to conditions: 10 µM; 24 h; SM minimal medium; subpopulation (auxotrophy): H. Put shortly: as §1
Test [6] has the same test system. Briefly: z-score of subpopulation abundance vs DMSO median, subpopulation auxotrophic for LU; higher = larger share of this subpopulation than in DMSO controls. As to conditions: 10 µM; 24 h; SM minimal medium; subpopulation (auxotrophy): LU. Put shortly: as §1
For test [7] the test system is unchanged. Briefly: z-score of subpopulation abundance vs DMSO median, subpopulation auxotrophic for LM; higher = larger share of this subpopulation than in DMSO controls. The settings on record: 10 µM; 24 h; SM minimal medium; subpopulation (auxotrophy): LM. The method in brief:
as §1

Test [8] has the same test system. Briefly: z-score of subpopulation abundance vs DMSO median, subpopulation auxotrophic for HM; higher = larger share of this subpopulation than in DMSO controls. As to conditions: 10 µM; 24 h; SM minimal medium; subpopulation (auxotrophy): HM. Put shortly:
as §1

Test [9] shares this test system. Kind of test: z-score of subpopulation abundance vs DMSO median, subpopulation auxotrophic for HU; higher = larger share of this subpopulation than in DMSO controls. The settings on record: 10 µM; 24 h; SM minimal medium; subpopulation (auxotrophy): HU. Put shortly: as §1
For test [10] the test system is unchanged. Briefly: z-score of subpopulation abundance vs DMSO median, subpopulation auxotrophic for UM; higher = larger share of this subpopulation than in DMSO controls. As to conditions: 10 µM; 24 h; SM minimal medium; subpopulation (auxotrophy): UM. The method in brief: as §1
The test system is the same in test [11]. Briefly: z-score of subpopulation abundance vs DMSO median, subpopulation auxotrophic for HL; higher = larger share of this subpopulation than in DMSO controls. The settings on record: 10 µM; 24 h; SM minimal medium; subpopulation (auxotrophy): HL. Put shortly:
as §1

Test [12] has the same test system. Kind of test: z-score of subpopulation abundance vs DMSO median, subpopulation auxotrophic for HLU; higher = larger share of this subpopulation than in DMSO controls. As to conditions: 10 µM; 24 h; SM minimal medium; subpopulation (auxotrophy): HLU. The method in brief: as §1
Test [13] shares this test system. Briefly: z-score of subpopulation abundance vs DMSO median, subpopulation auxotrophic for HUM; higher = larger share of this subpopulation than in DMSO controls. The settings on record: 10 µM; 24 h; SM minimal medium; subpopulation (auxotrophy): HUM. Put shortly:
as §1

Test [14] shares this test system. Briefly: z-score of subpopulation abundance vs DMSO median, subpopulation auxotrophic for LUM; higher = larger share of this subpopulation than in DMSO controls. The settings on record: 10 µM; 24 h; SM minimal medium; subpopulation (auxotrophy): LUM. The method in brief:
as §1

Test [15] shares this test system. Briefly: z-score of subpopulation abundance vs DMSO median, subpopulation auxotrophic for HLUM; higher = larger share of this subpopulation than in DMSO controls. The settings on record: 10 µM; 24 h; SM minimal medium; subpopulation (auxotrophy): HLUM. Put shortly:
as §1

Test [16] shares this test system. Briefly: z-score of subpopulation abundance vs DMSO median, subpopulation auxotrophic for U; higher = larger share of this subpopulation than in DMSO controls. The settings on record: 10 µM; 24 h; SM minimal medium; subpopulation (auxotrophy): U. Put shortly: as §1
The test system is the same in test [17]. Briefly: z-score of subpopulation abundance vs DMSO median, subpopulation auxotrophic for HLM; higher = larger share of this subpopulation than in DMSO controls. The settings on record: 10 µM; 24 h; SM minimal medium; subpopulation (auxotrophy): HLM. The method in brief:
as §1

As for `CO/N=C(\C(=O)N[C@@H]1C(=O)N2C(C(=O)OCOC(=O)C(C)(C)C)=C(/C=C\c3scnc3C)CS[C@H]12)c1csc(N)n1` [Cefditoren Pivoxil], in test [1], the mean cell size amounted to 12.3 ± 0.23. Also, in [2], the “z-score of prototroph abundance” value was -0.6. Moreover, the “z-score of subpopulation abundance” value in test [3] was 0.2; in test [4] it was 1.38; in test [5], 0.56; in test [6], 0.07; in test [7], 1.47; in [8], 1.45. Further, the “z-score of subpopulation abundance” value in [9] was -0.64; in test [10], -0.06; in test [11], 1.56; in [12], 0.74; in test [13], 0.78; in [14], 1.12. For the same compound, the “z-score of subpopulation abundance” value in test [15] was determined as 0.48.
In the case of `Nc1nc(/C(=C/CC(=O)O)C(=O)N[C@@H]2C(=O)N3C(C(=O)O)=CCS[C@H]23)cs1` [Ceftibuten dihydrate], the mean cell size in [1] was determined as 12.6 ± 0.21. The “z-score of prototroph abundance” value in test [2] came to 0.52. In addition, the “z-score of subpopulation abundance” value is 0.21 in test [3]; 0.22 in test [4]; -0.28 in test [16]; -0.33 in test [5]; -0.12 in test [6]; 0.1 in test [7]. Besides, the “z-score of subpopulation abundance” value in test [8] was -0.56; in test [9], -0.31; in test [10], -0.49; in test [11], -0.1; in [12] it was -0.13; in test [13], -1.27. In addition, the “z-score of subpopulation abundance” value in test [14] came out at 0.4; in test [15], 0.51.
For the compound `CNS(=O)(=O)CCc1ccc2[nH]cc(C3CCN(C)CC3)c2c1` [Naratriptan HCl], the mean cell size in test [1] is 12.4 ± 0.17. The “z-score of prototroph abundance” value in test [2] was 0.15. Moreover, the “z-score of subpopulation abundance” value in test [3] is 0.48; in test [4], -0.79; in [16], 0.55; in test [5], -0.46; in test [6], 0.2; in test [7] it was 0.06. The “z-score of subpopulation abundance” value in test [8] was -0.44; in test [9], 0.27; in test [10] it was 0.23; in test [11], -0.28; in [12], -0.03; in [13] it was -0.27. The entries for the “z-score of subpopulation abundance” value in test [14] and in test [15] were -0.24 and -0.77, respectively.
On to `CC(C)(O/N=C(\C(=O)N[C@@H]1C(=O)N2C(C(=O)[O-])=C(C[n+]3ccccc3)CS[C@H]12)c1csc(N)n1)C(=O)O` [Ceftazidime], for which the mean cell size in [1] turned out to be 12 ± 0.14. The “z-score of prototroph abundance” value in [2] came out at 0.11. The “z-score of subpopulation abundance” value was -0.44 in [3]; -0.23 in test [4]; -0.24 in test [16]; 0.63 in [5]; -0.93 in [6]; 0.27 in [10]. Besides, the “z-score of subpopulation abundance” value was 0.02 in test [11]; 0.34 in test [12]; -0.39 in [17]; 0.05 in [14]; -0.76 in test [15].
In test [1], `CC(C(=O)O)c1cccc(C(=O)c2ccccc2)c1` (stereo not given) [Ketoprofen] had a mean cell size of 12.4 ± 0.2. Also, the “z-score of prototroph abundance” value in test [2] is -0.62. Moreover, the “z-score of subpopulation abundance” value in [3] is -0.04; in test [4], 1.73; in test [16] it was -0.65; in test [5] it was 0.99; in test [6], 0.57; in test [7], 1.24. The “z-score of subpopulation abundance” value was 0.55 in [8]; -0.66 in [9]; -0.3 in test [10]; 0.39 in test [12]; -0.02 in test [13]; 1.22 in test [14]. Further, the “z-score of subpopulation abundance” value in test [15] was 1.1.
In test [1], `Cc1ccc(Nc2c(F)cccc2Cl)c(CC(=O)O)c1` [Lumiracoxib] yielded a mean cell size of 12.9 ± 0.21. Also, the “z-score of subpopulation abundance” value in test [3] was 0.63; in test [4] it was -1.37; in [16] it was -0.66; in test [5], -0.79; in [6], -1.15; in test [7], 0.14. The “z-score of subpopulation abundance” value was 0 in test [8]; -1.07 in [9]; -0.4 in test [10]; -0.53 in [12]; -1.5 in test [13]; -0.56 in [14]. The “z-score of subpopulation abundance” value in test [15] was -0.5.
On to `O=C1Cc2cc(CCN3CCN(c4nsc5ccccc45)CC3)c(Cl)cc2N1` [Ziprasidone HCl], for which the mean cell size in test [1] was found to be 12.2 ± 0.18. Moreover, the “z-score of prototroph abundance” value in [2] is -0.07. Besides, the “z-score of subpopulation abundance” value in [3] is 0; in [4], 1.56; in [16] it was -0.99; in [5] it was 0.97; in test [6] it was -0.33; in test [7], 1.54. Also, the “z-score of subpopulation abundance” value is 0.58 in [8]; -0.4 in test [9]; -0.51 in [10]; 1.22 in test [11]; 0.15 in test [12]; 0.81 in test [13]. The “z-score of subpopulation abundance” value stood at 0.56 in test [14] and 0.44 in [15].
